Screening results deposited in PubChem by several laboratories.
DUSP3 inh = VHR1 phosphatase inhibitors, primary screen, biochemical, absorbance, uHTS; AID 1654, 2009; recombinant VHR phosphatase, pNPP absorbance; 290,000 tested, 0.52% active; inhibition, % at 13.3 µM; in the data active = inhibition above about 50%
Target sequence (P51452 whole entry, looked up): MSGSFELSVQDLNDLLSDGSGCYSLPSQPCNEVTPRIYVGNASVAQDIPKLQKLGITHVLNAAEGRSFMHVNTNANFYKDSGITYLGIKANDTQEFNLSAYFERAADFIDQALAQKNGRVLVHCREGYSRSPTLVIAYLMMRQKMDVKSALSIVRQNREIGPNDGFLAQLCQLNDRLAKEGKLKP
Mtb betalactam = beta-lactam sensitization of Mtb H37Rv, H37Rv; M. tuberculosis H37Rv growth with meropenem, percent inhibition; inhibition, % at 25 µM; 330,000 tested, 0.27% active; call rule not given here;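 also: growth measured after seven days incubation then overnight dye step; 0% = bacteria only wells and 100% = bacteria with antibiotic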
GDH-TPI counter = GDH-TPI coupling enzyme inhibitors, primary screen, artefact control for M. tuberculosis FBA inhibitor project, biochemical, absorbance, full deck; 360,000 tested, 1.2% active; GDH-TPI coupled enzyme counterscreen, NADH absorbance; inhibition, % at 4.8 µM; in the data active = inhibition above about 30%;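 also: 0% = DMSO wells and 100% = wells lacking the enzyme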
Mtb FBA inh = Mtb FBA enzyme inhibitors, primary screen, biochemical, fluorescence, strain H37Rv; 360,000 tested, 2.3% active; purified M. tuberculosis FBA, fluorescence read-out; inhibition, % at 1 µM; in the data active = inhibition above about 27%;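 also: 0% = vehicle and 100% = reference inhibitor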
Target sequence (P9WQA3 whole entry, looked up): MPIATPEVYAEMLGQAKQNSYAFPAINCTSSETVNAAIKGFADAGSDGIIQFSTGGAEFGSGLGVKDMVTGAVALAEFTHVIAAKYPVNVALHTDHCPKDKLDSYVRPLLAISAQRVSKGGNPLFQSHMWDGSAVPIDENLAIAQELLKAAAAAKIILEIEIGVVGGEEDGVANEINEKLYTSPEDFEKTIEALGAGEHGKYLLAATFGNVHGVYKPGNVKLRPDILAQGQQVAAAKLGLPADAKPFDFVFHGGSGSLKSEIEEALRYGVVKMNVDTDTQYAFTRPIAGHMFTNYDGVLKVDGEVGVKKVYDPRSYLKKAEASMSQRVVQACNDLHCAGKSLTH
Mtb hypoxia inh = PubChem AID 1159583; M. tuberculosis hypoxia-regulated fluorescent reporter, fluorescence; fluorescence inhibition, % (no concentration beside the values); 300,000 tested, 0.1% active; in the data active = fluorescence inhibition mostly above about 23%, no sharp cut-off; inactive = mostly below about 17%
Starred values were filed as active, the others as inactive; ? = inconclusive; . = not tested or not shown; + = active, no number. This is a sample that favours compounds with a hit; in the whole collection about 3.6% have one here.

SMILES	DUSP3 inh	Mtb betalactam	GDH-TPI counter	Mtb FBA inh	Mtb hypoxia inh
Cc1ccc2nc(C)c(C(=O)N/N=C/c3cccs3)n2c1	-5.3	3.3	36.6*	1.1	.
Cc1ccc(Cn2ccc(=O)c(OCc3c(Cl)cccc3Cl)c2C)cc1	11.6	99.9	-8.1	-3.0	67.5*
N#Cc1c(C(F)(F)F)cc(-c2cccc(Cl)c2)[nH]c1=O	-3.7	-12.0	3.1	155.7*	2.7
C#CCOCCOCCOCCNc1nc(N2CCN(C(=O)C(Cc3ccc(O)cc3)n3cc(CCO)nn3)CC2)nc(N2CCN(C(=O)C(C(C)O)n3cc(CCCCN)nn3)CC2)n1 (configuration not stated)	.	.	.	.	14.5
CCCOc1ccc(/C=C2\SC(N)=NC2=O)cc1OC	17.0	19.9	15.2	-0.5	21.0
Nc1c(C(=O)c2ccccc2)oc2ccc(Br)cc12	21.7	-20.1	8.5	4.2	4.7
CC(C)(C)OC(=O)C(Cc1ccccc1)NC(=O)c1nc[nH]c1C(=O)NC(CCCCN)C(=O)OC(C)(C)C (configuration not stated)	.	.	.	.	-1.7
COc1ccc(C2CC(c3ccccc3)=NN2C(=S)Nc2ccccc2)cc1 (configuration not stated)	14.7	7.0	34.1*	-1.4	-2.8
COc1ccc(/C=C(/NC(=O)c2ccccc2)c2nc3ccc(Cl)cc3[nH]2)cc1OC	5.1	5.7	35.8*	2.7	-2.8
O=C(NC(=Cc1cccnc1)C(=O)N1CCOCC1)c1ccccc1	.	.	.	.	7.0
O=[N+]([O-])c1cc2c(cc1C=Nn1c(-c3ccccn3)n[nH]c1=S)OCO2	.	.	.	.	8.4
CCC1CCCCN1CCCNC(=O)c1ccc2c(c1)NC(=O)CS2 (configuration not stated)	55.6*	-1.1	-2.2	-2.1	11.7
COC(=O)/C(=N/Nc1ccccc1)N1CCCc2ccccc21	-17.3	-4.9	34.2*	-1.6	.
CC(C)Cn1cc(C(=O)N2CCC3(CC2)OCCO3)c2c3ccccc3n(C)c2c1=O	10.7	0.3	11.2	37.4*	1.1
COc1ccc(OCC(=O)N/N=C/c2ccc(N(C)C)cc2)cc1	9.8	-7.3	34.0*	21.2	.
Cc1cc(=O)[nH]c(NN=Cc2ccc(F)cc2)n1	.	.	.	.	4.8
CCN(CC)c1ccc(C(=C2C=CC(=[N+](CC)CC)C=C2)c2ccc(N(CC)CC)cc2)cc1	.	.	3.5	3.7	100.2*
C=C(C)[C@@H]1CC=C(CN2CCN(Cc3ccccc3)CC2)CC1	20.7	76.8	0.3	1.2	35.2*
COc1ccc(C2C=CCN(C(=O)C3CC3)C(C)C(=O)N2Cc2ccc(F)cc2)cc1 (configuration not stated)	.	.	.	.	9.0
Cc1c(C)c2ccc(OCC(=O)c3ccccc3)cc2oc1=O	5.2	-7.8	18.4	2.0	-3.1
CN(C)c1ccc(/C=N/NC(=O)CCCCCNC(=O)c2ccccc2)cc1	-4.9	1.8	58.2*	17.2	.
COc1cc(OC)cc(-c2nnc(SCC(=O)N3CCCC3)o2)c1	11.8	41.0	-3.9	117.7*	.
CN1CCC(=O)N(C(CO)c2ccccc2)CC1 (configuration not stated)	.	.	.	.	9.2
O=S(=O)(Nc1nc2ccccc2nc1NCc1ccco1)c1ccc(F)cc1	37.5	-3.5	34.5*	12.0	-5.5
Cc1cc(O)c2c(C)c(CC(=O)N3C[C@H]4C[C@@H](C3)c3cccc(=O)n3C4)c(=O)oc2c1	16.5	3.0	9.8	1.6	.
SMILES	DUSP3 inh	Mtb betalactam	GDH-TPI counter	Mtb FBA inh	Mtb hypoxia inh
Cc1cccc(C(=O)NN=Cc2ccc[nH]2)c1	.	.	.	.	11.2
COc1ccc(-c2c(C)c3cc(O)ccc3oc2=O)cc1	3.9	3.4	15.5	0.7	11.7
N#Cc1c(-c2ccco2)cc(-c2ccc(F)cc2)nc1N	23.8	2.7	16.1	153.5*	.
CCS(=O)(=O)Nc1ccc(C(=O)CC2(O)C(=O)Nc3ccccc32)cc1 (configuration not stated)	11.9	?	38.6*	-2.4	5.1
O=C(CNC(=O)c1ccncc1)N/N=C/c1ccc(O)cc1O	-2.5	-3.4	39.0*	-0.2	.
COc1cccc(-c2nn(C)c3sc(C(=O)NCc4ccc(C)cc4)cc23)c1	-18.3	7.6	5.3	17.8	3.9
O=C(N/N=C1\CCS(=O)(=O)c2ccc(F)cc21)c1ccc(O)cc1	22.6	-3.4	45.6*	0.7	.
CC(=O)C1=C(C)N(CC2CC2)C(=O)NC1c1ccc(Br)cc1 (configuration not stated)	.	.	.	.	5.3
Cn1c2ccccc2c2c(C(=O)N3CCC4(CC3)OCCO4)cn(C3CCCCC3)c(=O)c21	16.6	-2.5	-0.4	14.8	.
COc1cc(OC)cc(C(=O)Nc2cccc3ccccc23)c1	45.4	4.5	6.0	-2.1	21.4
CCc1ccc(NC(=O)CSc2nncn2-c2cccnc2)cc1	56.5*	-4.5	-4.5	-1.6	0.4
CC(C)(C)c1ccc(-c2nc(C#N)c(NCc3cccnc3)o2)cc1	7.9	97.5	12.4	13.2	4.0
Nc1ncnc2c1nc(Br)n2C1OC2COP(=O)(O)OC2C1O (configuration not stated)	.	.	.	.	-10.4
O=C(/C=C/C=C/c1ccc2c(c1)OCO2)N1CCCCC1	.	1.4	41.2*	1.8	.
COc1ccc(OC)c(N(CC(=O)NCCSc2ccccc2)S(C)(=O)=O)c1	50.5*	-2.2	1.2	-2.3	2.5
C=CCSc1nnc(-c2ccccc2N=Cc2c(C)[nH]n(-c3ccccc3)c2=O)c(=O)[nH]1	7.3	62.2	42.8*	0.2	.
COc1ccc(C(=O)Nc2nc(C)c(C(=O)N(C)C)s2)cc1OC	-15.7	-2.0	17.7	1.6	10.4
CCOc1cc(C(=O)NCc2ccc3c(c2)OCO3)cc(OCC)c1OCC	21.9	3.3	8.6	1.2	6.4
COc1cc2c3c(cccc3c1)C(=O)N(CCN1CCCC1)C2=O	.	.	15.9	146.6*	.
CN1CCN(C(=O)/C=C/c2ccc3c(c2)OCO3)CC1	2.1	-0.7	8.7	5.5	2.9
CCCNC(=O)N1C2CCC1C(C(=O)OC)=C(c1cccc(C#N)c1)C2 (configuration not stated)	.	.	.	.	6.8
CN(C)c1ccc(NC2=C([N+](=O)[O-])CS(=O)(=O)C2)cc1	46.4	3.6	34.2*	-2.1	2.5
c1csc(-c2nc3nc4ccccc4nc3n2Cc2ccc3c(c2)OCO3)c1	1.2	0.7	25.1	2.4	9.6
CCCCNc1c(-c2cccc(-c3cc(C(C)=O)cs3)c2)nc2cc(C)ccn12	.	18.7	32.8*	2.6	11.4
Cc1cc(C)[n+]2[nH]c(N)c(N=Nc3ccccc3)c2n1	.	97.3	29.8	-8.8	49.6*
Cc1ccc(-c2nc3cc(Cl)ccc3o2)cc1	14.6	5.8	8.1	1.9	9.6
